Bioassay records as filed in PubChem.
gsp antag: antagonizes gsp, the McCune-Albright syndrome mutation; gsp-mutant cells, cAMP HTRF, 30 min; Potency, µM (top dose mostly 76.9 µM), most hits filed as inhibitors; 340,000 compounds, 0.4% hits; AID 624288; calls by dose curve; cell line not stated here;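 further: intracellular cAMP measured with PDE inhibitor Ro 20-1724 present during compound exposure; nearly all actives have a fitted effect of over 65% in size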
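HTRF cAMP read-out (cAMP-d2 plus anti-cAMP antibody-K in lysis buffer, 30 min RT). Before lysis, cells are exposed to compounds with […] for 30 min at 37C in DPBS containing Ca/Mg, BSA and Tween 20.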
TCR act: activates T cell receptor signaling; 330,000 tested, under 10 active; primary human leukocytes, anti-CD3, IL-2 HTRF, 48 h; Potency, µM (doses to about 9.22 µM), hits mostly activators; AID 504894; active means well fitted activation curve with a large enough effect; inconclusive means small, poorly fitted or top-dose-only effect, or another doubt; inactive means no such curve, though single readings can be large or run the other way
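48 hr co-incubation of compounds, a-CD3 beads and primary human leukocytes; IL-2 quantified homogeneously by HTRF with anti-IL-2 K and d2 conjugates.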
TSHR antag: human thyrotropin receptor antagonism; TSHR-expressing cells, TSH-stimulated cAMP HTRF, 2 h; stronger effect = lower value; 330,000 compounds, 0.2% hits; activity change, negative = inhibition, % at 11.5 µM; AID 504810;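 active means activity change below a set negative limit, meaning inhibition stronger than a set level, cut at about -70% in these data; inconclusive means activity change between two set negative limits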
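Read-out is FRET at 665 nm (cryptate excitation 337 nm) from a cryptate-tagged anti-cAMP antibody, competed by cell cAMP against cAMP-d2. Compounds are tested on freshly harvested TSHR cells challenged with 4nM TSH (EC80) for 2 hours at 37 deg C.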
gsp ag: activates gsp, the McCune-Albright syndrome mutation; gsp mutant cells, cAMP HTRF, 30 min; Potency, µM (top dose mostly 76.9 µM), hits mostly activators; 340,000 compounds, 0.13% hits; active means well fitted activation curve with a large enough effect; inconclusive means small, poorly fitted or top-dose-only effect, or another doubt; inactive means no such curve, though single readings can be large or run the other way; cell line not stated here;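 further: phosphodiesterase inhibitor Ro 20-1724 added with compounds to block cAMP breakdown; nearly all actives have a fitted effect of over 60% in size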
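Cells stably selected in G418 were plated at 2000/well, grown 16-24 hr, then given compounds in DMSO with the PDE inhibitor […] (300 uM solution added) for 30 min at 37C; cAMP was read by HTRF.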
Pin1 inhibitor: blocks the human prolyl isomerase Pin1; Q13526; Pin1 FP peptide displacement, HiFluor488, 10 min; Potency, µM (doses to about 115 µM), most hits filed as inhibitors; 390,000 compounds, 0.009% hits; AID 504891; active means well fitted inhibition curve with a large enough effect in the polarisation, with a control signal flat, not every such curve was filed as active; inconclusive means small, poorly fitted or top-dose-only effect, or effect the other way, or a change in a side signal; inactive means no such curve, though single readings can be large or run the other way; the % refers to the polarisation
Target sequence (Q13526 whole entry, looked up): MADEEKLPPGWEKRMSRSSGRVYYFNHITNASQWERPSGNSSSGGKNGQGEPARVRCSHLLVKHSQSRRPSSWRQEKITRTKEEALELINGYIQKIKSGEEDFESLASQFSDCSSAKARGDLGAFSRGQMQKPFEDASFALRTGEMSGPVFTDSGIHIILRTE
Of the large screens only hits and unclear results are named; the others gave an inactive call. Only some compounds are listed: those with a hit (about 0.63% of all), similar ones and a draw of the others.

COc1ccc(-c2csc(NC(=O)CSCC(=O)Nc3cc(C)on3)n2)cc1	none
COc1ccc(-n2c(Cc3cccs3)nnc2SCC(=O)Nc2ccc3c(c2)OCCO3)cc1	gsp antag 31.6µM, Pin1 inhibitor inconclusive
Cc1cc(Cl)ccc1OCC(=O)NNC(=O)C1CCN(c2ncnc3sc(C)c(C)c23)CC1	gsp antag 35.5µM, TSHR antag -71.6
COc1ccc(NC(=O)C2CCN(C(=O)C3CC(=O)N(c4ccc(C)cc4)C3)CC2)cc1 (centres undefined)	none
COc1cc(NC(=O)CSc2ncnc3c2cnn3Cc2ccccc2)cc(OC)c1	none
COC(=O)[C@H](CC(C)C)N(Cc1ccccc1)S(=O)(=O)N(Cc1ccc(OC)cc1)[C@@H](CC(C)C)C(=O)OC	gsp antag 50µM (no result: gsp ag)
CCN(CC(=O)NCc1ccc(F)cc1)Cc1nc2ccccc2c(=O)[nH]1	none (no result: TCR act)
COCCCn1c(=O)/c(=C\c2cccc(OC)c2OC)s/c1=C(/C#N)C(=O)Nc1ccc(C(=O)O)cc1	gsp antag 14.1µM, Pin1 inhibitor inconclusive
COc1cccc(-c2nc(CS(=O)(=O)CC(=O)N3CCCCC3)c(C)o2)c1	TSHR antag -96.9
Cc1sc2ncnc(N3CCC(C(=O)NNC(=O)COc4cccc(C(F)(F)F)c4)CC3)c2c1C	gsp antag 50.1µM
CCc1nc(SCC(=O)Nc2nc3c(s2)CCCC3)c2ccccc2n1	gsp ag 17.8µM
N=c1c(C(=O)NCc2ccc3c(c2)OCO3)cc2c(=O)n3ccccc3nc2n1CC1CCCO1 (centres undefined)	gsp ag 28.2µM, Pin1 inhibitor inconclusive
CC(=O)C1=C(O)C(=O)N(c2ccc(O)cc2)C1c1cccc(F)c1 (centres undefined)	TSHR antag -80
Cc1cc(C)n2c(SCC(=O)N(C)C3CCCCC3)nnc2n1	none
CCN(CC(=O)Nc1c(F)cccc1F)C(=O)CCCN1C(=O)c2cccc3cccc(c23)C1=O	gsp ag 12.6µM (no result: gsp antag, TCR act, TSHR antag, Pin1 inhibitor)
COc1cc(Cl)c(NC(=O)C2CCN(S(=O)(=O)c3c(C)noc3/C=C/c3ccccc3F)CC2)c(OC)c1	none (no result: gsp antag, TCR act, TSHR antag, gsp ag)
CCCn1nc(C(=O)OCC(=O)c2ccc3c(c2)NC(=O)CO3)c2ccccc2c1=O	gsp antag 6.31µM
CC(C)C[C@H](NC(=O)Nc1ccc(Oc2ccccc2)cc1)C(=O)O	none
Cc1cc(C)n2c(SCC(=O)NC3CCCCC3)nnc2n1	gsp ag 14.1µM
O=C(NCCOC(=O)c1ccc(Cl)c(S(=O)(=O)N2CCCCC2)c1)c1ccncc1	gsp antag 39.8µM
O=C(CN1C(=O)S/C(=C\c2cc(Cl)c(O)c(Cl)c2)C1=O)Nc1ccccc1	gsp antag 39.8µM, Pin1 inhibitor inconclusive
CCCn1c(=O)c2sccc2n2c(CCCC(=O)Nc3ccccc3OCC)nnc12	none (no result: gsp antag, TCR act, TSHR antag, gsp ag)
Cc1ccc(S(=O)(=O)N2CCOCC2)cc1NC(=O)COC(=O)CNC(=O)c1ccccc1	none
Cc1cccc(-c2noc(CN(C)C(=O)c3ccco3)n2)c1	TSHR antag -100, gsp ag inconclusive
O=C(Nc1ccc(Cl)cc1)c1cc2c(cc1O)[nH]c1ccccc12	gsp antag 35.5µM, TSHR antag -110.1
Cc1cc(OC(C)C(=O)NCCCn2ccnc2)c2c(C)cc(=O)oc2c1 (centres undefined)	gsp ag inconclusive
NS(=O)(=O)c1ccc(CNC(=O)CCS(=O)(=O)Cc2ccccc2)cc1	TSHR antag -79.2
C=CCn1c(SCc2ccccc2C#N)nnc1-c1cc(Br)ccc1O	gsp antag 35.5µM
Cn1c(=O)n(C)c2cc([N+](=O)[O-])c(N3CCN(S(=O)(=O)c4ccccc4)CC3)cc21	gsp antag 25.1µM
Cc1ccc(/C=N/Nc2nc(N3CCCCC3)nc(N3CCCCC3)n2)o1	none
C/C(=N\NC(=O)c1ccc(-c2ccccc2)cc1)C1C(=O)c2ccccc2C1=O	gsp antag 28µM
COc1ccc(NC(=O)c2cc3c(-c4ccc(OC)c(OC)c4)nn(C)c3s2)cc1OC	none (no result: TCR act)
CCCn1c(CN2CCCCC2C)nc2c1c(=O)n(C)c(=O)n2C (centres undefined)	none
O=C(NCc1ccncc1)c1ccc(Cl)c(S(=O)(=O)N2CCCCC2)c1	none
CCC(C)OC(=O)C1=C(C)NC2=C(C(=O)C(C(=O)OC)C(C)C2)C1c1ccc(N(C)C)cc1 (centres undefined)	none
CC(=O)Nc1ccc2[nH]c3ccccc3c2c1	none
CCOC(=O)c1ccc(CC(=O)c2ccc(O)cc2O)o1	gsp antag 8.91µM
Cc1ccc(C(=O)N/N=C\c2ccc([N+](=O)[O-])o2)cn1	gsp ag 8.91µM
CCc1nnc(NC(=O)CSc2nc(-c3ccccc3)nc3ccccc23)s1	gsp ag 7.94µM
O=C(c1ccc(N2CCCC2)c([N+](=O)[O-])c1)N1CCN(c2ccccn2)CC1	none
CN(C(=O)CN1C(=O)/C(=C/c2ccccc2Cl)SC1=S)C1CCS(=O)(=O)C1 (centres undefined)	TSHR antag -126.4
COc1ccc(CN2CCN(C(=O)C3CC(=O)N(C4CCCCCC4)C3)CC2)c(OC)c1OC (centres undefined)	none
Cc1nnc(NC(=O)CSc2cn(Cc3ccccc3)c3ccccc23)s1	gsp ag 16µM
CCOc1ccc(N(CC(=O)NCc2ccc(F)cc2)C(=O)CCC(=O)Nc2nccs2)cc1	TSHR antag -94.6, gsp ag inconclusive
COc1cccc(-c2nc(CS(=O)(=O)CC(=O)NC3CCCCCC3)c(C)o2)c1	TSHR antag -97.0, gsp ag inconclusive
C[C@H](CO)N1C[C@H](C)[C@@H](CN(C)Cc2ccncc2)Oc2c(NS(=O)(=O)c3ccc(F)cc3)cccc2C1=O	none (no result: gsp ag)
CCOC(=O)N1CCN(C(=O)CSCC(=O)Nc2nc(-c3ccc(-c4ccccc4)cc3)cs2)CC1	gsp antag 25µM, TSHR antag inconclusive
COc1cc(NC(=O)c2cc3ccccc3cc2O)c(OC)cc1Cl	gsp antag 20µM, TSHR antag inconclusive, gsp ag inconclusive
CS(=O)(=O)c1ccc(N2CCN(c3ccccn3)CC2)c([N+](=O)[O-])c1	TSHR antag -114, gsp ag inconclusive
COc1ccc(Cl)cc1NC(=O)C1CCN(C(=O)C2CC(=O)N(c3ccc(C)cc3)C2)CC1 (centres undefined)	TSHR antag -113.4
COC(=O)Cn1c(CN2CCN(C(=O)c3ccco3)CC2)nc2c1c(=O)n(C)c(=O)n2C	gsp ag inconclusive
O=C1C2CCCN2C(=O)N1CCN1CCN(c2ccccc2)CC1 (centres undefined)	none
COc1ccccc1NC(=O)CCCc1nnc2n(C)c(=O)c3sccc3n12	gsp ag 12.6µM
Cc1sc2ncnc(N3CCC(C(=O)Nc4ccc(OC(F)F)c(Cl)c4)CC3)c2c1C	gsp antag 28.2µM, Pin1 inhibitor inconclusive (no result: TCR act, TSHR antag)
CCOC(=O)N1CCN(C(=O)CSCC(=O)Nc2nc(-c3ccc(OC)cc3)cs2)CC1	gsp antag 28µM
CCn1nccc1C(=O)Nc1ccc(Cl)cn1	none
O=C(N/N=C/c1ccc(F)cc1)c1ccc(Br)cc1	gsp ag 40µM
CCOc1ccc(N(CC(=O)NCc2ccc(OC)cc2)C(=O)CCC(=O)Nc2nccs2)cc1	none
Cc1cc(C)cc(OC(C)C(=O)NCCCn2ccnc2)c1 (centres undefined)	TSHR antag -103.9
COCCNC(=O)COC(=O)/C=C/c1cnc2ccccc2n1	none
CCc1nnc(NC(=O)CSc2nnc(-c3ccccc3O)n2CC)s1	none
